Experimental data reported in the supplement of paper PMC6555819.

Key:
Assay in all cases: PBM binding z-score (relative to random genomic background probes); higher = stronger binding; sequences stand for … in GC…GCGATTGACAGCGTAGAATGAAGG
[1] = tested on: RARb homodimer (NR concentration 270 nM)
In short: (§1)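 Regression normalization was applied to scanned fluorescence from custom Agilent 4×180K protein-binding microarrays. Before scanning, arrays were incubated 1 h with ligand-free nuclear receptor dimers, and binding was detected with antibodies against each partner (one per run). Binding z-scores use the random background probes as reference.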

[2] = tested on: RARg:RXRa (NR concentration 270 nM, RXRa partner concentration 90 nM)
In short: as §1

[3] = tested on: RARg homodimer (NR concentration 270 nM)
In short: as §1

[4] = tested on: RXRa DBDmut IVT, anti-RXR (DBD mutation: RXRa K156A/R161A, NR concentration 90 nM)
In short: as §1

[5] = tested on: RXRa homodimer (NR concentration 180 nM)
In short: as §1

[6] = tested on: THRa:RXRa (NR concentration 90 nM, RXRa partner concentration 90 nM)
In short: as §1

[7] = tested on: THRa homodimer (NR concentration 90 nM)
In short: as §1

[8] = tested on: VDR:RXRa (NR concentration 270 nM, RXRa partner concentration 90 nM)
In short: as §1

[9] = tested on: VDR homodimer (NR concentration 270 nM)
In short: as §1

Row | Sequence | PBM binding z-score [1] | PBM binding z-score [2] | PBM binding z-score [3] | PBM binding z-score [4] | PBM binding z-score [5] | PBM binding z-score [6] | PBM binding z-score [7] | PBM binding z-score [8] | PBM binding z-score [9]
1 | CGTCCAAGGTCAAAGGACAGTGAAGAGATGACGG | 4.02 | 5.79 | 6.52 | 3.52 | 5.67 | 3.76 | 1.95 | 3.76 | 2.37
2 | ACTCGGAGGACAAAGGGCAGAGCTACGCCAGTGA | 1.69 | 1.81 | 1.91 | 0.468 | 0.615 | 0.877 | -0.631 | -0.214 | -0.288
3 | CCGAGTAGGTTATGGGGCATTCCGGCAACGGTGA | 1 | 0.266 | 0.307 | -0.402 | 0.465 | 0.0973 | 0.142 | -0.216 | 0.147
4 | CGTCAAAGTTGAAGGTAACGTAACAGAAAGCAGC | 0.588 | 0.945 | 1.11 | 0.128 | 0.848 | 0.402 | -0.078 | -0.0741 | -0.0561
5 | GATACAGGGTCAACGCCAGAGTACGCGTATTGAT | 3.62 | 5.79 | 6.23 | 2.6 | 6.68 | 3.42 | 1 | 4.77 | 2.52
6 | TCGAGTAGGTTTGTCGGGGCATTCAGCCAACATA | 0.429 | -0.206 | -0.592 | 0.805 | -0.149 | 0.462 | 0.392 | 0.467 | 0.461
7 | TCTTGTAGATCAATAGAGGTTAAGTAAGTGCGCT | 1.37 | 0.902 | 0.6 | 0.824 | 1.49 | 3.1 | -0.295 | 2.65 | 0.563
8 | CCTCGGAGGACGACAGGAGGTCAGAGCTGCCAGA | 2.84 | 2.54 | 2.08 | -0.23 | 1.84 | 2.33 | 0.421 | 1.44 | 0.665
9 | CGAACTAGGTCAAAGGTCAAAGTCGAGCCAACCA | 5.24 | 8.9 | 7.55 | 3.33 | 10.3 | 4.58 | 1.53 | 6.78 | 3.66
10 | GCGATTGGGGCAAAGCAGGTTACCATAAGGTTGG | 1.1 | 0.454 | 0.635 | 0.0691 | 0.619 | 3.01 | 0.281 | 0.27 | 0.0482
11 | CCTCGGAGGACTACAGGAGGTCAGAGCTGCCAGA | 2.9 | 2.37 | 2.06 | -0.895 | 1.93 | 2.55 | 0.263 | 1.26 | 0.359
12 | TCTCGGTGGACACGAAAGGTCAGAGCTCGACATC | 4.36 | 4.38 | 4.33 | 0.665 | 4.52 | 2.96 | 0.543 | 2.84 | 0.45
13 | ACTTACGGGTCAACGAGGTTAAAGCACGCGTATA | 3.82 | 5.73 | 5.18 | 2.51 | 6.72 | 4.25 | 1.17 | 7.52 | 3.67
14 | GCTAGTTGGTGAGTAAAAGGTCACACACCGGTCG | 4.97 | 4.87 | 4.37 | 0.235 | 5.35 | 3.48 | 1.6 | 3.72 | 1.57
15 | ACTATTAGTTGAGAAGAGGGCAACCGATAGGTTG | 1.43 | 0.92 | 0.968 | 0.286 | 0.599 | 1.37 | -0.313 | 0.507 | 0.263
16 | CGAAGGAGGGCATGAGTTGATAGCAAATGCCGAT | 0.409 | 0.997 | 1.45 | 0.567 | 0.619 | 0.292 | -0.803 | 0.513 | 0.969
17 | GGAACGAGGGCAAAGATGATAGCATCTGTCGACG | 0.55 | 1.1 | 1.59 | 2.33 | 1.02 | 0.506 | -0.734 | 0.573 | 0.578
18 | ATATGTAGGTTAAGGCTCATTCAGGTTGGTTCGC | 0.698 | 0.684 | 0.622 | 0.534 | 0.844 | 0.76 | 0.71 | 0.395 | 0.761
19 | TCTCGGAGGACACCAAGGTCAGAGCTTTCCAGAG | 3.68 | 2.96 | 3.73 | 0.966 | 1.75 | 3.13 | 2.38 | 3.36 | 2.31
20 | CCAGACAGGTGAAAGGTAACTAAGTCTGGTACGC | 0.728 | 1.08 | 0.582 | -0.0522 | 1.99 | 0.784 | -0.203 | 0.397 | -0.529
21 | CCACACAGGTGAAAGGTAACTCAGTCTGGTACGC | 1.05 | 1.5 | 0.76 | 0.262 | 2.32 | 1.06 | 0.165 | 1.05 | -0.208
22 | ACTATTTGTTGACTTAGGGCAACCGATACGACGC | 1.01 | 0.754 | 1.08 | 0.742 | 0.588 | 1.12 | 0.816 | 0.227 | 0.486
23 | ATCTCTAGGTAACCAAGGTCAGTGAATGCCGAAC | 3.5 | 2.62 | 2.69 | 0.51 | 2.14 | 3.31 | 2.53 | 3.67 | 1.52
24 | GTACCAAGATGAATAGGTCGTTGATGAGTAGGCG | 0.283 | 0.181 | 0.272 | -0.187 | 0.691 | 0.143 | -0.535 | -0.0191 | -0.179

Row | Sequence | PBM binding z-score [1] | PBM binding z-score [2] | PBM binding z-score [3] | PBM binding z-score [4] | PBM binding z-score [5] | PBM binding z-score [6] | PBM binding z-score [7] | PBM binding z-score [8] | PBM binding z-score [9]
25 | CTACCAAGGTGAACAAGGGCGTTGATTACTATTC | 1.26 | 1 | 0.99 | 0.764 | 0.725 | 2.13 | 0.707 | 4.73 | 0.903
26 | CCGACTGAGGCAAAGGTTACCATACTCAGTACGA | 1.76 | 1.73 | 1.29 | 0.393 | 2.61 | 1.54 | 0.023 | 1.07 | -0.216
27 | CCTATTGGGCCAAAGGTCATTGATTCCAATGCTC | 4.43 | 5.85 | 4.73 | 1.62 | 6.7 | 3.29 | 0.647 | 4.66 | 2.85
28 | TCTATTAGTTGAAGGTCAACCGACGAGTCCGTTT | 4.21 | 4.22 | 4.39 | 2.25 | 4.15 | 3.13 | 1.93 | 3.85 | 3.45
29 | CGAACTAGGTCAACCAGGACAGTGAATACATTGA | 3.24 | 4.4 | 5.25 | 1.8 | 2.99 | 3.53 | 1.82 | 4.96 | 1.85
30 | TCATATAGGTAAAGGTGAAAGGCGAACGATATGA | 1.51 | 1.67 | 1.39 | 0.748 | 2.24 | 1.7 | -0.314 | 1.14 | -0.263
31 | TCTAGCAGGCCAGAGGGTCACTCACGAGGTACGG | 2.69 | 2.68 | 2.14 | 0.0334 | 2.44 | 1.61 | 0.0798 | 1.33 | 0.852
32 | ATCTCTAGGTAACAAGTTCAGTGTAAGAGAGGAC | 1.94 | 1.5 | 1.49 | 1.15 | 0.874 | 1.8 | 0.989 | 2.3 | 2.99
33 | TCTTGGAGGACACGAAGGTCAGAGCTTTCCAGAG | 3.54 | 3.23 | 3.69 | 0.774 | 1.83 | 2.89 | 0.692 | 2.35 | 1.13
34 | TCTTGTAGATCAACAGGAGATTAAGAAAGATCGA | -1.12 | -0.112 | -0.181 | 0.2 | 0.147 | -0.777 | -1.13 | 0.136 | -0.417
35 | GATAGAGGGTCAGCTAGAGGCCAGAGTATGGAAA | 3.28 | 6.38 | 4.5 | 0.579 | 3.71 | 2.39 | -0.103 | 2.45 | 0.387
36 | TCATATAGGTAAATGCTAAGTGAAAGTCCGATCT | 0.0173 | 0.4 | 0.337 | 1.68 | 0.615 | 0.0115 | -0.264 | 0.987 | 0.0364
37 | TAGCCTAGGTCATTGGGCCAGTATCGTACGCATC | 2.91 | 3.85 | 4 | 1.73 | 2.84 | 2.87 | 1.01 | 2.37 | 1.43
38 | ATCGCAAGGTCGTGAGGTGAGTATACAGAAAGGC | 2.13 | 2.76 | 2.38 | 1.62 | 3.06 | 3.33 | 2.41 | 2.33 | 1.55
39 | TAGCCTAGGTCATTGGGCCATTATAGTACGCATC | 3.07 | 4.19 | 4.28 | 1.85 | 2.96 | 3.07 | 1.24 | 2.54 | 1.44
40 | ACTAGCAGGCCAAGGCTCACTCAAGATTAGTCCG | -0.234 | -0.222 | 0.0156 | -0.206 | -0.0748 | -0.43 | -0.144 | -0.781 | -0.802
41 | AGAATGAGGTAATACGTAGATCAGGGAAGAAAGT | -0.0706 | 0.35 | 0.314 | -0.0157 | 0.428 | 1.39 | 0.304 | -0.148 | -0.472
42 | TAGCCTAGATCATTCAGGGGCCAGTATAGAAAGC | 0.182 | 0.658 | 0.249 | -0.277 | 0.341 | 0.0485 | -0.624 | -0.321 | -0.00416
43 | AGAACGAGCGCACGCTGAGTTGATAGCAGAGTAG | -1.25 | -0.476 | -0.51 | -0.346 | -0.489 | -0.752 | -1.21 | -0.801 | -0.599
44 | CGAACTAGGTCATCCAGAACAGTGAATACATTGA | 2.8 | 4.03 | 4.69 | 2.23 | 2.89 | 2.64 | 1.15 | 2.56 | 1.17
45 | TAGCCTAGGTCAGATGGGGCCAGTATACGCTATA | 2.71 | 2.98 | 3.65 | -0.279 | 1.62 | 4.6 | 0.386 | 2.69 | 0.0236
46 | CCGACTGAGGCAAGGTTACCATAACGCACAGCCA | 1.01 | 0.557 | 0.458 | 0.18 | 0.97 | 1.26 | 0.413 | 0.0737 | 0.118
47 | GCTAGCACGCCATTTGGGTCACTCAATGACGGGC | 1.32 | 0.76 | 0.779 | -0.343 | 0.832 | 1.5 | 0.413 | -0.0776 | -0.357
48 | CCTAGTTGGTCAGGAGGTCACACATCGGATATGA | 4.48 | 4.62 | 4.11 | 0.662 | 4.21 | 3.39 | 2.2 | 3.76 | 2.7
